Screening data deposited in PubChem BioAssay by National Center for Advancing Translational Sciences (NCATS).
GLP1R inv ag: GLP-1 receptor (human) inverse agonism; AID 624417; HEK293 GLP-1R CRE-luciferase, luminescence, 24 h; GLP-1R form is constitutively active; Potency, µM (series often up to 38.3 µM), usual class: inhibitors; hit rate 1.6% among 410,000; further: nearly all actives have a fitted effect of over 55% in size
Target sequence (P43220 whole entry, looked up): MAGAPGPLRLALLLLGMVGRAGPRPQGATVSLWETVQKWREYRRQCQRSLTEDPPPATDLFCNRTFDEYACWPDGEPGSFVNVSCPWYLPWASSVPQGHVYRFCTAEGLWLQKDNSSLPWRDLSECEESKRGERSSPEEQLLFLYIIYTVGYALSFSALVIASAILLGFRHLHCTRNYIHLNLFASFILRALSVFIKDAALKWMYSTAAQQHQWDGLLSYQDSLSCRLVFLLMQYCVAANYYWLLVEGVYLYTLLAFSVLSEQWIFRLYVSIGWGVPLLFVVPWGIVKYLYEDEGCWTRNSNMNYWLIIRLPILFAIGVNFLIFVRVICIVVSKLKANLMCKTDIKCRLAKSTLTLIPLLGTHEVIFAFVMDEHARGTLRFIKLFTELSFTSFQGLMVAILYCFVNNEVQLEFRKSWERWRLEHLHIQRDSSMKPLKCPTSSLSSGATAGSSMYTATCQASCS
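Stable HEK293 clone (constitutively active GLP-1R + cAMP-response luciferase); 200 cells/uL plated, 12 h pre-culture, compound 24 hr, 37 deg C/5% CO2; detection reagent 12 min RT; luminescence.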
GLP1R ag: GLP-1 receptor (human) agonism; HEK293 GLP-1R CRE-luciferase, luminescence, 4-6 h; cells express a hypersensitive GLP-1R form; P43220; hit rate 0.007% among 380,000; Potency, µM (top dose mostly 45.6 µM), usual class: activators; AID 624172
GLP1R cytotox: cytotoxicity counter-screen for GLP-1 receptor inverse agonists; HEK293 cAMP-luciferase reporter cells, luminescence, 24 h; Potency, µM (doses to about 38.3 µM), actives largely listed as inhibitors; hit rate 0.13% among 410,000;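 further: loss of luciferase light is scored as toxicity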
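Here, cytotoxicity is scored as loss of luminescence. The MLSMR collection was tested on cells seeded in medium containing 10% Nu serum, with a 24 hr compound exposure preceded by 12 hours of culture.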
PTHR1 agonist: activates the human parathyroid hormone receptor PTHR1; Q03431; HEK293 GP2 PTHR1 cells, GloSensor cAMP luminescence, 1 h; Potency, µM (titrated, usually from 115 µM), hits mostly activators; hit rate 0.075% among 410,000; further: nearly all actives have a fitted effect of over 55% in size
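HEK-293-derived GP2 cells expressing PTHR1 and a GloSensor cAMP reporter, 3,000/well, plated overnight, given luciferin plus IBMX (each 0.5 mM as added) for 1 h at 37 °C, then compound for 1 h at 37 °C. Luminescence was read after 15 min at room temperature.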
Of the large screens only hits and unclear results are named; the others gave an inactive call. In the library only some 1.7% were active in any assay of this set; here they are far more common. The call rests on the fitted dose curve; in most records, active means well fitted curve in the direction sought with a large enough effect; inconclusive means small, poorly fitted or top-dose-only effect, or another doubt; inactive means no such curve, though single readings can be large; an effect the other way counts as inactive or inconclusive.

COc1ccc(NC(=O)c2ccc3c(=O)n4nc(Nc5cccc(Cl)c5C)sc4nc3c2)cc1	none (no result: GLP1R ag)
CCOC(=O)c1ccc(NC(=O)C2(c3ccc(OC)cc3)CCCC2)cc1	GLP1R inv ag 5µM
Cc1ccc2ccc(C(Nc3ccccc3)c3ccccc3)c(O)c2n1 (stereo not given)	GLP1R inv ag 6.3µM (no result: GLP1R ag)
CCc1ccc(S(=O)(=O)c2cn(CC)c3cc(N4CCCCC4)c(F)cc3c2=O)cc1	none (no result: GLP1R ag)
O=C(/C(=C\c1ccccc1)c1nc2ccccc2[nH]1)c1ccc(Cl)cc1	GLP1R inv ag inconclusive, GLP1R cytotox inconclusive
Cc1ccccc1C(=O)N1CCC(C(=O)Nc2nccs2)CC1	none
CC(C)C(=O)OC/C(O)=C(\C#N)c1nc2ccccc2[nH]1	GLP1R inv ag inconclusive, GLP1R cytotox inconclusive
O=C(c1ccc2c(c1)CCC2)N1CCN(Cc2c(F)cccc2Cl)CC1	GLP1R inv ag 10µM
Cc1nc2sc(C)c(C)n2c(=O)c1S(=O)(=O)N1CCN(c2ccccc2F)CC1	none (no result: GLP1R ag)
Cn1c(C(=O)N2CCN(c3nc4ccccc4s3)CC2)cc2sccc21	none
Cc1ccc(O)c(CN(C)Cc2cc(C)ccc2O)c1	GLP1R inv ag 12.6µM
CCCCC(=O)OC1=C(C(=O)c2ccccc2)N(CCC)S(=O)(=O)c2ccccc21	GLP1R inv ag 11.2µM (no result: GLP1R ag)
COC(=O)CSc1ncc2c(n1)-c1ccccc1N(Cc1ccccc1C)S2(=O)=O	none (no result: GLP1R ag)
Cc1cccc(OCCn2c(SCC(N)=O)nc3ccccc32)c1	none (no result: GLP1R ag)
CN(C)c1oc(/C=C/c2ccc(F)cc2)nc1C#N	none (no result: GLP1R ag)
CCCCCCCCCCCCCCCCCCOP(=O)([O-])OC1CC[N+](C)(C)CC1	none (no result: GLP1R inv ag, GLP1R cytotox, PTHR1 agonist)
CCCCCCNC(=O)c1cccc(-c2ccc(C)c3ccccc23)n1	GLP1R inv ag 11.2µM
Cc1cccc(/C=N/NC(=O)c2ccccc2OCc2cccc(Br)c2)n1	GLP1R inv ag 11.2µM, GLP1R cytotox inconclusive
COc1cc(-c2noc(CCC(=O)Nc3cc(C)ccc3C)n2)cc(OC)c1OC	none (no result: GLP1R ag)
Cc1ccc(-c2csc(Nc3ccccn3)n2)cc1	GLP1R inv ag inconclusive
C=CCC[C@H](Cc1ccc(F)cc1)C(=O)OC[C@@H](NC(=O)[C@@H](CC=C)CC(=O)N[C@@H](CO)Cc1ccccc1)C(C)(C)C	GLP1R inv ag inconclusive, GLP1R cytotox inconclusive
CCCCOc1ccc(CNC(=O)CCCN2C(=O)CSc3c2c(C)nn3-c2ccccc2)cc1	GLP1R inv ag inconclusive (no result: GLP1R ag)
O=c1[nH]c(C2CCN(S(=O)(=O)c3ccc4c(c3)OCCO4)CC2)nc2c1nnn2Cc1cccc(F)c1	none
CCc1ccc(NC(=O)CSC2=Nc3ccccc3C3=NC(CCC(=O)NCc4ccccc4)C(=O)N23)cc1 (stereo not given)	none (no result: GLP1R ag)
COc1cccc(-n2cc(C(=O)Nc3cccc(C(F)(F)F)c3)c3ccccc3c2=O)c1	none (no result: GLP1R ag)
C(=C\c1ccc2ccccc2n1)/c1ccccc1	GLP1R inv ag 10µM, PTHR1 agonist inconclusive
O=C(N/N=C/c1c[nH]c2ccccc12)C1CC1(c1ccccc1)c1ccccc1 (stereo not given)	GLP1R inv ag 4.47µM, GLP1R cytotox inconclusive
Cc1ccc(-c2c(C(=O)N/N=C/c3ccc4c(c3)OCO4)nnn2-c2nonc2N)cc1	GLP1R inv ag 10µM, GLP1R cytotox inconclusive
CCNC(=O)CON=C1c2ccccc2-c2ccccc21	GLP1R inv ag inconclusive, GLP1R ag inconclusive
Cc1ccc(C(C)C)cc1OCC(=O)NC1CCCCCCC1	GLP1R inv ag 11.2µM
Cc1nn(Cc2cccc(C(=O)NC34CC5CC(CC(C5)C3)C4)c2)c(C)c1Br	GLP1R inv ag 2.82µM
OCCNc1nc(-c2ccccc2)c2cc(Br)ccc2n1	GLP1R ag inconclusive
O=C(NCc1ccncc1)c1cccc(S(=O)(=O)NCc2ccccc2)c1	none
c1ccc(-c2csc(Nc3ccccn3)n2)cc1	GLP1R inv ag 10µM
Cc1ccc(-c2nnc(SCC(=O)NC(C)(C)C)nc2-c2ccc(C)cc2)cc1	GLP1R inv ag 11µM (no result: GLP1R ag)
Cc1ccc(S(=O)(=O)c2nc(-c3ccccc3)oc2N2CCCCCC2)cc1	GLP1R inv ag 6.3µM (no result: GLP1R ag)
O=C1[C@H]2[C@@H](c3ccccc3)N[C@]3(CCCN(Cc4ccc(F)cc4)C3=O)[C@H]2C(=O)N1Cc1ccccc1	none
CC(C)(C)c1csc(NC(=O)c2ccncc2)n1	none
COc1ccnc(CSC(N)=Nc2ccccc2C(F)(F)F)c1	none
CCOC(=O)c1ccc(NC(=S)Nc2ccccn2)cc1	GLP1R inv ag inconclusive, GLP1R cytotox 5.6µM
Cc1cccc(CCNC(=O)c2cnc3c(C)cccn3c2=O)c1	none (no result: GLP1R ag)
Cc1ccc(C23CC4CC(CC(NC(=O)N5CCN(C)CC5)(C4)C2)C3)cc1	GLP1R inv ag inconclusive
CC(C)(C)OC(=O)N1CCC2(CC1)Oc1ccc(F)cc1C(=O)C21CC(c2ccccc2)=NO1 (stereo not given)	GLP1R inv ag 11.2µM
Cc1ccc(S(=O)(=O)N(CC(=O)Nc2cccc([N+](=O)[O-])c2)C2CCCCC2)cc1	GLP1R inv ag 11.2µM
S=C(Nc1ccc(Nc2ccccc2)cc1)Nc1ccccn1	GLP1R inv ag 2.2µM, GLP1R cytotox inconclusive
CCC(CC)NC(=O)CON=C1c2ccccc2-c2ccccc21	GLP1R inv ag 8.9µM
CC(C)(C)c1csc(NC(=O)c2ccc(Br)o2)n1	GLP1R inv ag 10µM
COc1ccc(C(=O)NCCN(C)C)c2nc3ccccc3cc12	GLP1R inv ag inconclusive, GLP1R cytotox inconclusive
O=C1c2ccccc2NC(c2ccc(Cl)cc2Cl)N1Cc1ccccc1 (stereo not given)	GLP1R inv ag 7.08µM
CC(NCC(=O)Nc1cc(S(=O)(=O)N2CCOCC2)ccc1Cl)c1ccc(Cl)cc1Cl (stereo not given)	GLP1R inv ag 5.6µM
CCCCOc1cccc(NC(=O)CSc2nnc(C)s2)c1	none (no result: GLP1R ag)
CN(C)c1ccc(-c2nc3ccccc3c(=O)[nH]2)cc1	GLP1R inv ag 8.9µM
CSc1cccc(NC(=O)c2cnn(-c3ccc(F)cc3)c2-n2cccc2)c1	none
Cc1ccc(OCc2cc(C(=O)N3CCC(C(O)C(C)C)CC3)no2)cc1C (stereo not given)	GLP1R inv ag 11µM
CN(Cc1ccc(F)cc1)C(=O)C(c1ccccc1)c1ccccc1	GLP1R inv ag inconclusive
